The list is not random: actives were taken first. Their share in the collection is about 3.7%.
Autofluor counter = counter-screen for toxin protease inhibitors: compound fluorescence. compound autofluorescence counterscreen, microsphere flow cytometry; stronger effect = higher value. fluorescence intensity (concentration not given with the values). hit rate 3.1% among 360,000; in the data active = fluorescence intensity above about 16000; inconclusive = no clear call, values can overlap the other calls
BoNT A protease = inhibitors of Botulinum neurotoxin A light chain protease. multiplex microsphere protease substrate cleavage, flow cytometry. inhibition, % at 10 µM. hit rate 0.17% among 360,000. AID 588499; note: plate controls were buffer without enzyme for full effect and enzyme alone for no effect
Anthrax LF inh2 = anthrax lethal factor protease inhibition. AID 588501. inhibition, % at 10 µM. multiplex microsphere protease cleavage assay, LF. P15917. hit rate 0.12% among 360,000; note: plate controls were buffer without enzyme for full effect and enzyme alone for no effect
BoNT-F LC inh = inhibitors of Botulinum neurotoxin F light chain protease | inhibition, % at 10 µM | hit rate 0.22% among 360,000 | Multiplex microsphere protease cleavage assay, flow cytometry; in the data active = inhibition above about 35%, passing the limit was not always enough; inconclusive = no clear call, values can overlap the other calls; note: plate controls were buffer without enzyme for full effect and enzyme alone for no effect
MazF activator = activators of E. coli MazEF toxin-antitoxin RNase | P0AE70 | FAM/BHQ RNA-DNA oligo cleavage fluorescence, 5 h | activation, % at 20 µM | hit rate 0.32% among 350,000; in the data active = activation above about 50%
Target sequence (P0AE70 whole entry, looked up): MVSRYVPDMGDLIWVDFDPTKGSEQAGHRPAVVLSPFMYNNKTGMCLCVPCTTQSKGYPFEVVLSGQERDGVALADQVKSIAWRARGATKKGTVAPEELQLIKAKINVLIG
The depositor's hits bear a star; u = inconclusive; x = no result shown. Cut-off read from the data, not from the text of the source, unless noted: active = inhibition above about 30%; inconclusive = no clear call, values can overlap the other calls; inactive = below that.

SMILES	Autofluor counter	BoNT A protease	Anthrax LF inh2	BoNT-F LC inh	MazF activator
Cc1oc(-c2ccccc2F)nc1CSCC(=O)NCc1ccc2c(c1)OCO2	20539*	4	-10	4	11
CC(C(=O)NCC1(c2ccccc2)CCCC1)N1CCOCC1 (stereo unspecified)	23756*	-1	0	0	5
O=C(COC(=O)c1cccnc1Cl)c1ccc(Cl)cc1Cl	19499*	4	-1	5	0
O=C(NNC(=O)c1ccncc1)c1ccncc1	22444*	-1	-9	0	2
COc1ccc(NC(=O)C2(C)CCN2Cc2ccc(OC)c3ccccc23)cc1OC (stereo unspecified)	3498	0	-11	1	x
Cc1cc(NC(=O)CSc2nc3cc(Cl)ccc3c(=O)n2C(C)C)no1	u	5	7	4	-9
Cc1ccc(S(=O)(=O)N(C)CC(=O)O/N=C(\N)c2ccccn2)cc1	2781	-1	-2	1	61*
CSC1=C(C#N)C(c2ccccc2Cl)C2=C(N1)c1ccccc1C2=O (stereo unspecified)	x	x	x	x	-2
COc1ccccc1/C=C1\SC(=S)N(CCC(=O)NC2=NCCS2)C1=O	2247	3	2	-4	172*
CNc1ncnc(Sc2nc(N)nc3nc[nH]c23)c1[N+](=O)[O-]	2742	0	0	0	6
Cc1ccc(CN2C(=O)C(F)(F)Oc3ccc(C)cc32)cc1	2899	0	-8	-4	x
Cn1cnc2nc3n(c2c1=O)CCC3	16811*	0	-2	2	5
C=CCOc1c(Br)cc(CNc2ccc(NC(=O)C(C)C)c(OC)c2)cc1OC	20313*	u	-9	5	7
COc1ccc(-n2c(O)c(C=Nc3ccccc3)c3ccccc3c2=O)cc1	3597	-1	-8	-5	8
CC1CCN(S(=O)(=O)c2cc(Br)cc(C(=O)NC3=NCCS3)c2)CC1	24164*	0	0	-7	-1
O=C1NN(c2ccccc2)C(=O)/C1=C\c1ccccc1OCC(=O)N1CCOCC1	21121*	5	-17	4	-3
CC(C)(C)C(=O)Cn1nnc(-c2ccc(C(F)(F)F)cc2)n1	6036	-1	-7	-5	1
CCCc1[nH]nc2c1C(c1ccccc1OC)C(C#N)=C(N)O2 (stereo unspecified)	6923	-1	-8	-9	7
CCOc1cc(NC(=S)Nc2cccc(OC)c2)c(OCC)cc1NC(=O)c1ccc(C)cc1	5883	0	2	-3	9
Cc1nnc2n(-c3ccccc3)c(=O)c3c4c(sc3n12)CC(C)CC4 (stereo unspecified)	18626*	3	3	2	6
CCCS(=O)(=O)c1c(S(=O)(=O)CCC)c2c(N)cccn2c1C(=O)c1ccccc1	16615*	u	-2	-1	0
Cc1cc(C)c(C)c(OCCCCn2cnc3ccccc3c2=O)c1	23324*	0	-3	-1	2
NS(=O)(=O)c1cccc(NC(=O)CSc2nc3ccccc3c(=O)n2CC2CCCO2)c1 (stereo unspecified)	6040	-1	0	-8	6
COc1ccc(/C=N/OC/C(O)=C(\C#N)c2nc3ccccc3[nH]2)cc1	22111*	4	0	1	7
CSc1ccccc1C(=O)NCCCOC(C)C	21738*	4	0	1	-3
SMILES	Autofluor counter	BoNT A protease	Anthrax LF inh2	BoNT-F LC inh	MazF activator
N/C(=N\NS(=O)(=O)c1ccc(Cl)cc1)c1ccccn1	5537	0	-1	-10	6
CSc1ccccc1-n1nnnc1SCc1ccccc1	23954*	u	-5	-7	-11
Cc1csc(NC(=O)C2C3C=CC(C3)C2C(=O)O)n1 (stereo unspecified)	21611*	u	1	8	-10
O=C(NC12CC3CC(CC(C3)C1)C2)c1cncc(O)c1	20010*	1	0	-1	-2
CC[C@]12c3[nH]c4cc(CCC(=O)N(C)C)ccc4c3CCN1C(=O)[C@@H](CC(=O)NCc1cccc(C(F)(F)F)c1)C[C@@H]2C(=O)N1CCN(C(=O)C2CC2)CC1	3648	0	-4	-3	10
CC1Cc2ccccc2N1C(=O)CSc1nnc(-c2ccc(S(=O)(=O)N3CCCC3)cc2)o1 (stereo unspecified)	20428*	u	-1	-4	-6
O=C1c2ccccc2S(=O)(=O)N1CCOc1ccc(F)cc1	24481*	-1	-2	-5	4
CC1CC(C)CN(S(=O)(=O)N2CCCC(C(=O)NCCCN3CCCCC3C)C2)C1 (stereo unspecified)	5870	0	1	4	6
Cc1n[nH]c2ccc(Br)cc2c1=O	2849	0	-3	0	6
COCCNC(=O)C1(C)Oc2ccccc2NC1=O (stereo unspecified)	2865	-1	-2	1	2
N#CC1=C(N)Oc2n[nH]c(-c3ccccc3)c2C1c1ccsc1 (stereo unspecified)	x	x	x	x	3
CCC(CO)NCc1ccc(Br)cc1 (stereo unspecified)	2644	0	0	-5	-8
O=C(NNC(=O)C12CC3CC(CC(C3)C1)C2)c1cccc([N+](=O)[O-])c1	5405	-2	-1	3	10
CCc1ccc(OCCNC(=O)c2ccc(S(=O)(=O)N(C)C)cc2)cc1	22522*	0	-2	0	2
Nc1nc(CN2CCN(Cc3ccccc3)CC2)nc(Nc2ccccc2)n1	19782*	7	0	9	-4
CCC1(C)Cc2c(sc3nnn(Cc4ccccc4Cl)c(=O)c23)CO1 (stereo unspecified)	20244*	0	4	-3	-5
O=[N+]([O-])c1ccc2nc(NN=Cc3ccc(O)cc3)sc2c1	4590	-1	-1	-17	17
CCn1c(COc2ccccc2C)nnc1SCC(=O)N1CCCCC1	9214	0	-5	-3	2
c1ccc(OCCCCn2cnc3ccccc32)cc1	2853	0	-10	-3	-2
O=C(Nc1ccc(S(=O)(=O)N2CCCCCC2)cc1)c1ccc(Br)o1	21567*	-2	-1	-5	2
Cc1ccc2c(C)c(C)c(=O)n(C)c2c1	3825	0	-4	-13	11
O=C(NCc1ccccn1)c1ccco1	2411	-1	1	1	-6
COc1ccc(/C=C2\SC(=O)N(CC(=O)NCCC(C)C)C2=O)cc1OC	3482	4	-2	43*	6
COc1ccc(-c2[nH]nc3c2C(c2ccccc2OC(=O)N2CCOCC2)C(C#N)=C(N)O3)cc1 (stereo unspecified)	20595*	0	-1	0	4
CC(=O)Oc1ccc(Cn2c(C)c(C(=O)NCc3cccc(C(F)(F)F)c3)sc2=O)cc1	3866	0	-1	-2	x
Cc1cc(C)c(C)c(S(=O)(=O)N2CCC(C(=O)OCC(=O)N3c4ccccc4NC(=O)C3(C)C)CC2)c1C	24651*	-2	-2	-4	-3

Screens from PubChem BioAssay.
